Activity change data for 84 compounds are collected here from PubChem BioAssay AID720553 (National Center for Advancing Translational Sciences (NCATS), 2013).

Hit rate of the full screen: of about 340,000 compounds, about 3,300 (0.97%) were called active. The full list was thinned out, with actives kept by preference. Values without a mark were called inactive.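 Rule for the calls: active = maximum activity change below -70%; inconclusive = maximum activity change from -70% to -50%; inactive = maximum activity change above -50%.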
% is set by controls: 0 for no effect and ±100 for the full control effect.

The subject of the experiment is Potassium voltage-gated channel subfamily H member 2, brain isoform KCNH2 3.1 (human). Description: qHTS for Inhibitors of KCHN2 3.1: Mutant qHTS. The settings on record: U2OS KCNH2 3.1, thallium flux FluxOr; stronger effect = lower value. The essentials:
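Channel expression came from 3.1 mutant virus (1.77 x 10^8 /mL) applied to suspended U2OS cells for 4 h. Flux was tracked with FluxOr dye plus Red40 quencher, and kinetic rate constants normalized to controls.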
A general note: In qHTS, concentration-response curves come from the screen itself.
Regarding `O=C(CCN1C(=O)c2ccccc2C1=O)Nc1cccc(F)c1`, the activity change is 3.35%.
The figure for `O=Cc1cn(CCOc2ccc(F)cc2)c2ccccc12` is -5.46%; for `Cc1ccccc1NC(=O)Cc1nc(COC(=O)CNC(=O)c2ccc(Cl)cc2Cl)cs1` it is -9.74%; for `Cc1ccccc1CN1CCN(C(=O)c2cccc(F)c2)CC1` it is -16.7%.
`O=C(C1CCCO1)N1CCN(C(=O)C23CC4CC(CC(C4)C2)C3)CC1` (centres undefined): the activity change was 3.39%.
For `COc1cccc(NC(=O)CN(C)C(=O)c2cc(Cl)nc3ccccc23)c1` the value was 14.5%; for `CCCc1nn2c(=O)cc(CSCC(=O)Nc3cccc(C)c3)nc2s1`, -91.5% (active); for `Cc1cc(Nc2ccc(C)c(C)c2)n2ncnc2n1`, 30.4%.
For `CCc1c(N=O)c(-c2ccccc2)n(O)[n+]1[O-]` the value was -12.8%; for `COc1ccc(F)c(-c2nc(CN3CCC(c4ccccc4)CC3)c(C)o2)c1`, -31.2%; for `CCN(C(=O)COC(=O)Cc1c(F)cccc1Cl)c1c(N)n(Cc2ccccc2)c(=O)[nH]c1=O`, -102% (active).
Consider `CCOC(=O)C(C(=O)c1ccccc1)C(c1ccccc1)c1nccc2ccccc12` (centres undefined), for which the activity change was -15.2%.
For `CC[C@]1(C(=O)OC)[C@H]2C(=O)N(Cc3ccccc3)C(=O)[C@H]2[C@H]2CN=C(SCc3ccc(Cl)cc3)N21` the value was -98.8% (active); for `CNc1nc(Nc2ccc(C)c(Cl)c2)nc(N)c1[N+](=O)[O-]`, 6.15%.
For `Cc1cc(-c2ccc(C)c(S(=O)(=O)NC(C)Cc3ccco3)c2)on1` (centres undefined) the value was -6.2%; for `CCN(CC(=O)Nc1ccc(NC(C)=O)cc1)C(=O)C1CC(=O)N(c2ccc3c(c2)OCCO3)C1` (centres undefined), 0.735%; for `COc1ccc(-c2[nH]nc3c2C(c2ccncc2)C(C#N)=C(N)O3)cc1` (centres undefined), 4.99%.
For `CCOC(=O)CSc1nc2c(sc(=S)n2CCc2ccccc2)c(=O)n1Cc1ccco1` the value was -91% (active); for `OC(COc1ccccc1)CN1CCN(c2cccc(Cl)c2)CC1` (centres undefined), -33.9%.
For `COc1ccc(CN2CN(C(C)C)CSC2=S)cc1`, the activity change is -82.5% (active).
In the case of `O=C1[C@H]2[C@@H](c3ccc(Cl)cc3)N3C(=O)N(c4cccc(F)c4)C(=O)[C@@]3(Cc3ccccc3)[C@H]2C(=O)N1C1CCCCC1`, the activity change is -11.3%.
For `CCC(O)C1CCN(Cc2cn(-c3ccc(OC)cc3)nc2-c2cccc(F)c2)CC1` (centres undefined) the value was -90.7% (active); for `Cc1cc2c(cc1C)N(Cc1ccccc1)C1=NCCCN12`, -15.2%; for `COc1ccc(C(=O)NC2CC2)cc1OC1CCN(Cc2ccc(SC)cc2)CC1`, -111% (active).
For `CC1=C(C(=O)N(C)C)CC(CC(=O)NCCc2ccccn2)C(=O)N1CCC1=CCCCC1` (centres undefined) the value was 6.34%; for `C[C@@H]1CCCCO[C@H](CN(C)Cc2ccccc2)[C@@H](C)CN([C@H](C)CO)C(=O)c2cc(NS(=O)(=O)c3ccc(Cl)cc3)ccc2O1`, -12%.
The figure for `CC1=C(N2CCN(c3ncccn3)CC2)CCC1=O` is -6.3%.
As for `CN1C(=O)/C(=C\c2ccc(-c3ccccc3)o2)SC1=S`, the activity change is -83.7% (active).
In the case of `Cc1ccc(NC(=O)c2ccc(Oc3ncccn3)cc2)cc1`, the activity change is 10.8%.
As to `CSc1ncnc2c1ncn2CCCNCC(C)c1ccccc1` (centres undefined), the activity change is 6.46%.
For `CCN(CC)CCN(C(=O)c1ccc2c(c1)CCCC2)c1nc2c(OC)cccc2s1` the value was -48.3%.
The figure for `CCOc1ccc(C2c3[nH]c4ccccc4c3CCN2Cc2cccn2-c2ncccn2)cc1` (centres undefined) is -73.3% (active); for `COc1cccc(OC)c1C(=O)Nc1c(C(=O)N2CCN(c3ccccn3)CC2)oc2ccccc12` it is -4.91%; for `C[C@H]1NS(=O)(=O)c2cc(Cl)ccc2O[C@@H]1c1ccccc1` it is -5.74%.
For `CC(=O)Nc1ccc(SCC(=O)NC(=O)c2ccc(Cl)cc2)cc1` the value was -9.69%.
For `O=S1(=O)CCN(C2CCCCCCCCCCC2)CC1`, the activity change was -0.635%.
The figure for `C[C@H](CO)N1C[C@H](C)[C@@H](CN(C)S(=O)(=O)c2ccc(F)cc2)OCc2cnnn2CCCC1=O` is -2.94%; for `COC(=O)[C@H]1C[C@H](OC(=O)NCc2ccccc2)[C@@]2(O)CN(S(=O)(=O)c3ccc(C)cc3)CC2[C@H]1C(=O)OC` (some centres undefined) it is 2.28%.
The figure for `COc1ccc(Cn2nnc3c(=O)[nH]c(C4CCN(C(=O)c5ccccc5Cl)CC4)nc32)cc1` is -29.8%; for `COc1ccc(C2C(C#N)=C(N)Oc3n[nH]c(C)c32)cc1CN1CCN(c2ccc(F)cc2)CC1` (centres undefined) it is -93.4% (active); for `CC1CC(NC(=S)N(C)C)CC(C)(C)C1` (centres undefined) it is -0.254%.
As for `COc1ccc(S(=O)(=O)N2CCCCC2)cc1C(=O)NC1CCS(=O)(=O)C1` (centres undefined), the activity change was 26.3%.
For `O=C1NC(Cc2ccccc2)c2nc3ccc(Br)cc3c(=O)n2-c2cc3ccccc3cc21` (centres undefined) the value was -16.2%; for `Cc1cccc2sc(N(CCCN(C)C)C(=O)CCS(=O)(=O)c3ccccc3)nc12`, -7.9%.
For `Cc1ccc(-c2ccc(C3=CC(=O)CC(C)(C)C3=O)cc2)cc1` the value was -9.04%; for `O=C(NCc1nnnn1-c1ccc(Cl)cc1)c1ccc([N+](=O)[O-])o1`, -3.24%.
For `CCOc1ccc(NS(=O)(=O)c2ccc(C(=O)NCC3CCCO3)cc2)cc1` (centres undefined) the value was 3.29%; for `C[C@H](CO)N1C[C@H](C)[C@@H](CN(C)C(=O)c2cccc(F)c2)Oc2cc(-c3cncnc3)ccc2S1(=O)=O`, -2.89%.
Turning to `Cc1ccc([C@H]2N[C@]3(CCCN(Cc4ccccc4)C3=O)[C@H]3C(=O)N(Cc4ccccc4)C(=O)[C@@H]23)cc1`, the activity change was 4.9%.
Take `CNC(=O)C1CN(C(=O)c2cccc(S(=O)(=O)N3CCc4ccccc43)c2)c2ccccc2O1` (centres undefined): the activity change is -2.85%.
For `O=C(OCc1cn([C@@H]2C[C@H](c3ccc(Cl)cc3)N(Cc3cccs3)C[C@H]2O)nn1)c1ccccc1` the value was 6.9%; for `Cn1c(SCC(=O)Nc2cccc(NC(=O)c3cccs3)c2)nnc1-c1ccncc1`, -4.66%.
As for `O=C(O)CCCN1C(=O)C2C3c4ccccc4C(c4ccccc43)[C@@H]2C1=O` (some centres undefined), the activity change is -134% (active).
For `CCCN1Cc2cccc(C(=O)Nc3ccc(S(=O)(=O)N4CCCCCC4)cc3)c2C1=O`, the activity change was -4.68%.
For `CN(Cc1ccccc1)C(=O)CCC1CCN(C(=O)c2ccco2)CC1` the value was -7.93%; for `COc1ccccc1C(=O)NCc1nnc(SC(C)C(=O)Nc2nccs2)n1C` (centres undefined), -5.02%.
As for `CN(C)/C=C(/C(=O)c1ccccc1)S(=O)(=O)c1ccc(Cl)cc1`, the activity change was 7.64%.
For `O=C(NCCS(=O)(=O)N1CCN(c2ccccc2)CC1)c1cc(=O)c2ccccc2o1` the value was 5.39%.
For `O=C(CCN1CCN(C/C=C/c2ccccc2)CC1)Nc1ccccc1Cl` the value was -111% (active).
The figure for `CC1(C)NC(=O)N(CC(=O)Nc2ccc(-c3ccccc3)cc2)C1=O` is -11%.
With `CC1C(=O)N(Cc2cn(CC3CCCCC3)nn2)CCS(=O)(=O)N1Cc1ccc(-c2cccc(N(C)C)c2)cc1` (centres undefined), the activity change is -6.27%.
For `COCCN(C(=O)COC(=O)Cc1cccc(OC)c1)c1c(N)n(Cc2ccccc2)c(=O)[nH]c1=O` the value was 8.15%; for `Cc1ccc2nc(N(CCN(C)C)C(=O)C3=COCCO3)sc2c1`, -3.64%.
The figure for `CCOC(=O)c1c(C)[nH]c(C)c1C(=O)COC(=O)/C=C/c1cccc([N+](=O)[O-])c1` is -1.51%; for `OC(CN1C2=NCCCN2c2ccccc21)c1ccc(Br)cc1` (centres undefined) it is -80.8% (active).
The figure for `COc1cccc(-n2c(SCC(=O)NC3CCCCC3)nc3n[nH]c(C)c3c2=N)c1` is 13.7%.
As for `CCOC(=O)Cn1c(-c2cccnc2Cl)nc2ccccc21`, the activity change was -86.5% (active).
Regarding `C=CCOc1cccc(C2C(C(=O)c3ccc(C)o3)=C(O)C(=O)N2CCN2CCOCC2)c1` (centres undefined), the activity change was -2.42%.
The figure for `CC(=O)c1ccc(NC(=O)N[C@@H](Cc2ccccc2)C(=O)O)cc1` is 0.757%.
For `Cc1ccccc1-c1ccc2c(c1)O[C@@H](CN(C)Cc1ccc(C(=O)O)cc1)[C@@H](C)CN([C@H](C)CO)S2(=O)=O` the value was 16.7%; for `CC(C)N(Cc1nc(-c2ccc3c(c2)OCO3)no1)CC1CCC(=O)N1` (centres undefined), -93.2% (active).
On to `O=C(Nc1ccc(F)c([N+](=O)[O-])c1)C1CC(=O)N(Cc2ccccc2)C1` (centres undefined), for which the activity change was -5.91%.
For `O=C(N/C(=C\c1ccc([N+](=O)[O-])cc1)C(=O)N1CCCCC1)c1ccco1` the value was -4.37%.
The figure for `Cc1nc(N2CCN(c3ccccn3)CC2)c2c(C)c(C(=O)Nc3ccc(F)c(Cl)c3)sc2n1` is -77.6% (active); for `Cc1cc(-c2ccc(C)c(S(=O)(=O)Nc3ccc(S(N)(=O)=O)cc3)c2)on1` it is 6.07%; for `CC(=O)c1ccc(OCC(O)CN2CCN(S(=O)(=O)c3cccc(Br)c3)CC2)cc1` (centres undefined) it is -4.78%.
For `O=C(NCCOc1ccccc1)N1[C@H]2CC[C@@H]1C=C(c1ccc(F)cc1OCc1ccccc1)C2` the value was -21.8%; for `COc1ccc(-c2nn(-c3ccccc3)cc2CN2CCCO2)c(F)c1`, 4.37%; for `COc1cc(C(=O)NCCOC(=O)c2cccc(N(C)C)c2)cc(OC)c1OC`, -77.8% (active).
As to `CC(C)C(=O)Nc1cccc(NC(=O)c2ccc([N+](=O)[O-])cc2Cl)c1`, the activity change is 18.7%.
The figure for `COc1ccc(C(=O)NCC2CCCO2)cc1S(=O)(=O)NCc1ccc(Cl)cc1` (centres undefined) is -6.01%; for `COc1ccc2nc(-c3ccccn3)ccc2c1` it is 6.65%; for `CCN1C(=O)[C@H]2[C@@H](c3ccccc3)N[C@]3(CCCN(Cc4ccc(C)cc4)C3=O)[C@H]2C1=O` it is 28.9%.
As for `O=C(CN1CCN(c2ccccc2)CC1)Nc1ccc(F)cc1`, the activity change is 0.316%.
